Compounds without any hit were thinned out: in the full panel of roughly 83,000, 20% have a hit.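 The test compound was applied at a single concentration to cells in 96-well plates for 48 hours, and percent growth was recorded.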 Calls of active or inactive are those of the source. Rule for the calls: active = growth percent below 10; inactive = the rest.
Experiments:
Assay in all cases: NCI-60 one-dose screen, 48 h (100 = growth as untreated, 0 = no growth, -100 = all killed)
Conditions in all cases: 10 µM unless noted
NCI-H23 lung = test system: NCI-H23 lung
NCI-H226 lung = test system: NCI-H226 lung
NCI-H322M lung = test system: NCI-H322M lung
HOP-62 NSCLC = test system: HOP-62 NSCLC
NCI-H460 lung = test system: NCI-H460 lung
HOP-92 NSCLC = test system: HOP-92 NSCLC
NCI-H522 lung = test system: NCI-H522 lung
A549/ATCC NSCLC = test system: A549/ATCC NSCLC
786-0 renal = test system: 786-0 renal
COLO 205 colon = test system: COLO 205 colon
DU-145 prostate = test system: DU-145 prostate
K-562 leukemia = test system: K-562 leukemia
MALME-3M melanoma = test system: MALME-3M melanoma
MDA-MB-231 breast = test system: MDA-MB-231 breast
RXF 393 renal = test system: RXF 393 renal
SF-268 CNS = test system: SF-268 CNS
SF-295 CNS = test system: SF-295 CNS
SF-539 CNS = test system: SF-539 CNS
UACC-257 melanoma = test system: UACC-257 melanoma
M14 melanoma = test system: M14 melanoma

Measured: growth

N#C/C(=C\c1ccc(-c2ccc(F)cc2)o1)c1nc(-c2ccco2)cs1
inactive: NCI-H23 lung 93.6% | NCI-H226 lung 84% | NCI-H322M lung 93% | HOP-62 NSCLC 96.7% | NCI-H460 lung 91.2% | HOP-92 NSCLC 93.9% | NCI-H522 lung 98.1% | A549/ATCC NSCLC 103% | 786-0 renal 109% | COLO 205 colon 108% | DU-145 prostate 104% | K-562 leukemia 95.9% | MALME-3M melanoma 98.1% | MDA-MB-231 breast 88.7% | RXF 393 renal 116% | SF-268 CNS 106% | SF-295 CNS 102% | SF-539 CNS 98.7% | UACC-257 melanoma 106% | M14 melanoma 102%

Cn1cc(-c2csc(-c3cn(CCN)c4ccc(F)cc34)n2)c2cccnc21
inactive: NCI-H23 lung 72.4% | NCI-H226 lung 80.2% | NCI-H322M lung 73% | HOP-62 NSCLC 64.7% | NCI-H460 lung 23.4% | HOP-92 NSCLC 48.5% | NCI-H522 lung 81.2% | A549/ATCC NSCLC 42% | 786-0 renal 79.4% | COLO 205 colon 67.1% | DU-145 prostate 68.5% | K-562 leukemia 11.4% | MALME-3M melanoma 87.4% | MDA-MB-231 breast 59.9% | RXF 393 renal 82.6% | SF-268 CNS 85.9% | SF-295 CNS 92.4% | SF-539 CNS 80.1% | UACC-257 melanoma 100% | M14 melanoma 81.4%

CN1CCN(c2nc(-c3csc(-c4cccs4)n3)cc3ccccc23)CC1
inactive: NCI-H23 lung 79.1% | NCI-H226 lung 94.5% | NCI-H322M lung 81% | HOP-62 NSCLC 68.3% | HOP-92 NSCLC 23% | NCI-H522 lung 70.7% | A549/ATCC NSCLC 47.9% | 786-0 renal 48.1% | DU-145 prostate 55.8% | MALME-3M melanoma 70.4% | MDA-MB-231 breast 41.6% | RXF 393 renal 40.3% | SF-268 CNS 49.6% | SF-295 CNS 83% | SF-539 CNS 86.7% | UACC-257 melanoma 21.6%
active: NCI-H460 lung -25.6% | COLO 205 colon -51.1% | K-562 leukemia -35.9% | M14 melanoma -44.9%

Cn1nc(-c2ccccc2)c2c(-c3ccccc3)onc2c1=O
inactive: NCI-H23 lung 48% | NCI-H226 lung 62.1% | NCI-H322M lung 55.4% | HOP-62 NSCLC 31% | NCI-H460 lung 28.3% | HOP-92 NSCLC 43.9% | NCI-H522 lung 10.6% | A549/ATCC NSCLC 35.4% | 786-0 renal 49.7% | COLO 205 colon 15.2% | DU-145 prostate 34.6% | K-562 leukemia 13% | MALME-3M melanoma 62.9% | MDA-MB-231 breast 52% | RXF 393 renal 23.8% | SF-268 CNS 47% | SF-295 CNS 27.3% | UACC-257 melanoma 49.2% | M14 melanoma 42.3%
active: SF-539 CNS 2.75%

CCCCC(=O)OC1CCCCC1C (stereo not given)
inactive: NCI-H23 lung 97.3% | NCI-H226 lung 79.1% | NCI-H322M lung 111% | HOP-62 NSCLC 98.9% | NCI-H460 lung 104% | HOP-92 NSCLC 77.6% | NCI-H522 lung 83% | A549/ATCC NSCLC 72.3% | 786-0 renal 92.4% | COLO 205 colon 100% | DU-145 prostate 105% | K-562 leukemia 98.8% | MALME-3M melanoma 94.6% | MDA-MB-231 breast 106% | RXF 393 renal 93.4% | SF-268 CNS 98.7% | SF-295 CNS 97% | SF-539 CNS 103% | UACC-257 melanoma 78.5% | M14 melanoma 95.4%

O=C(/C=C/c1cccc2ccccc12)Nc1ncc(Cc2ccccc2)s1
active: NCI-H460 lung 2.17% | K-562 leukemia 8.6% | RXF 393 renal -10% | SF-295 CNS -40.1% | SF-539 CNS -24.4% | M14 melanoma -21.3%
inactive: NCI-H23 lung 22.1% | NCI-H226 lung 28.4% | NCI-H322M lung 12.5% | HOP-62 NSCLC 28.7% | HOP-92 NSCLC 70.3% | NCI-H522 lung 34.5% | A549/ATCC NSCLC 19.5% | 786-0 renal 34.3% | COLO 205 colon 12.1% | DU-145 prostate 21.2% | MALME-3M melanoma 21.7% | MDA-MB-231 breast 25% | SF-268 CNS 50.8% | UACC-257 melanoma 60.8%

COc1cc2c(cc1-c1c(C)noc1C)ncc1nc(C3CC3)n([C@H](C)COC(F)F)c12
inactive: NCI-H23 lung 65.4% | NCI-H226 lung 58.1% | NCI-H322M lung 47.8% | HOP-62 NSCLC 43.4% | NCI-H460 lung 60.7% | HOP-92 NSCLC 37% | NCI-H522 lung 27.4% | A549/ATCC NSCLC 36.1% | 786-0 renal 51.6% | COLO 205 colon 25.1% | DU-145 prostate 72.4% | K-562 leukemia 30.4% | MALME-3M melanoma 80.4% | MDA-MB-231 breast 51% | RXF 393 renal 53.9% | SF-268 CNS 71.2% | SF-295 CNS 56.8% | SF-539 CNS 39.4% | UACC-257 melanoma 36.3% | M14 melanoma 44.2%

— PubChem BioAssay (NCI)
